# Screens from PubChem.
# Sampled rows, rich in hits. Any-hit rate of the full collection: about 2.5%.
# MEKK2 WT-MEK5 – raises or lowers MEK5 binding to wildtype human MEKK2 PB1 domain; binding response (% of control), % at 10 µM; 290,000 compounds, 1.1% hits; AID 1531; bead flow cytometry, Alexa488-MEK5 binding to MEKK2 WT; actives lie on both sides; Q9Y2U5; in the data active = binding response below about 67% or above about 130%
# MEKK3 PB1 HTS – raises or lowers MEK5 binding to the human MEKK3 PB1 domain; bead-based flow cytometry, Alexa488-MEK5 binding to MEKK3; actives lie on both sides; 0 = blocked by unlabeled MEK5, 100 = vehicle; binding response (% of control), % at 10 µM; 290,000 compounds, 1.4% hits;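 active = binding response more than 3 SD above or below the average of its plate-row segment, actives on both sides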;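 also: Alexa488 bead fluorescence after subtracting the streptavidin-only scavenger bead signal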
# Rce1 inh – blocks yeast Ras-converting enzyme | yeast membranes, quenched prenylated peptide cleavage fluorescence | Q03530 | calls only | 290,000 compounds, 0.27% hits;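 active = fall in fluorescence gain of 50% or more versus controls, with final raw signal at or below 3038400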;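 also: plate controls were neutral control wells for no effect and wells lacking membranes for full effect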
# MEKK2mut PB1 HTS – signal of MEK5 binding to mutant human MEKK2 PB1 domain; bead flow cytometry, Alexa488-MEK5 binding to MEKK2 mutant; percent response, % at 10 µM; 290,000 compounds, 0.35% hits; AID 1530; in the data active = percent response above about 24%, passing the limit was not always enough
# UBC13 polyUb – human UBC13 polyubiquitination inhibition; inhibition, % at 20 µM; P61088; 330,000 compounds, 0.47% hits; UBC13 polyubiquitin chain formation, TR-FRET; in the data active = inhibition above about 45%, passing the limit was not always enough
# Target sequence (P61088 whole entry, looked up): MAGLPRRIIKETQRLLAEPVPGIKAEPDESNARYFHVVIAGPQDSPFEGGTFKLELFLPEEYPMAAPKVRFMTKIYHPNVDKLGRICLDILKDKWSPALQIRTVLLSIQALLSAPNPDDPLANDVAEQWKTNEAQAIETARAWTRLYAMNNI
# Casp3 UBC13 ctr – caspase-3 inhibition (UBC13 counter-screen). AID 488856. Recombinant caspase-3, Caspase-Glo 3/7 luminescence, 60 min. 1,400 compounds, 4% hits. shares compounds with UBC13 polyUb. inhibition, % at 20 µM;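 active = mean inhibition across replicates above about 26%, limit read from the data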;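 also: plate controls were DMSO with caspase-3 for no effect and DMSO wells lacking enzyme for full effect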
# Target sequence (P42574 whole entry, looked up): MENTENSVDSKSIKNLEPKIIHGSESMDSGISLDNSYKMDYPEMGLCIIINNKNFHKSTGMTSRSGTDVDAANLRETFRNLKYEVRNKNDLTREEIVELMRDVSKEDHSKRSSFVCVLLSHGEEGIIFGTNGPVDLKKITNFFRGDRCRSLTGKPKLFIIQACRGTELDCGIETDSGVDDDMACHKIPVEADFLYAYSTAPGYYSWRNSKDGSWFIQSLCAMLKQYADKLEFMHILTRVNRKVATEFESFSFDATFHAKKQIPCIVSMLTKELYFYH
# UBC13 confirm – human UBC13 polyubiquitin inhibition, confirmed | AID 488859 | shares compounds with UBC13 polyUb | inhibition, % at 10 µM | 1,400 compounds, 68% hits | UBC13 polyubiquitination, TR-FRET, biochemical; in the data active = inhibition above about 45%
# Active calls of the source: *; i = inactive; u = inconclusive; x = not tested or not shown.
SMILES,MEKK2 WT-MEK5,MEKK3 PB1 HTS,Rce1 inh,MEKK2mut PB1 HTS,UBC13 polyUb,Casp3 UBC13 ctr,UBC13 confirm
CCCCCn1c(=O)[nH]c2cc(C(=O)NCCN3CCCCC3C)ccc2c1=O (stereo unspecified),111,101,i,1,15,x,x
COc1ccc(S(=O)(=O)Nc2ccc(C)cn2)cc1,101,104,x,2,46*,-2,-3
CCOc1ccc(CN(C)C(=O)CNC(=O)C2CCCCC2)cc1,106,101,i,4,0,x,x
CN(C)CCCNC(=O)C(=O)NCC1OCCN1S(=O)(=O)c1cccs1 (stereo unspecified),117,101,i,4,46*,4,33
CC(C)[C@H](CN1CCC[C@H]1CN1C(N)=NC[C@H]1C(C)C)N1C[C@@H](Cc2ccccc2)N(CCCC2CCCC2)C1=N,x,x,x,x,70*,1,69*
COc1ccc(-c2oc3ncnc(N)c3c2-c2ccccc2)cc1,97,99,i,-4,81*,-2,81*
O=C(N/N=C/C1CC=CCC1)c1cc2ccccc2cc1O (stereo unspecified),93,92,i,-3,-19,x,x
CC(C)n1ncc2c(C(=O)Nc3ccc(S(N)(=O)=O)cc3)cc(C3CC3)nc21,x,x,x,x,75*,0,49*
CC[C@H](C)[C@@H]1NC(=O)c2cc([N+](=O)[O-])cc(F)c2NCCCC[C@@H](C(N)=O)NC(=O)[C@H](CCCCN)NC1=O,110,104,i,19,78*,-1,62*
COc1cc(-c2nc3ccc(N4CCN(C)CC4)cc3[nH]2)cc(OC)c1OC,105,98,u,-2,45*,-1,37
CN(CCc1ccccc1)C1CCCN(S(=O)(=O)CC(F)(F)F)C1 (stereo unspecified),107,102,i,13,1,x,x
COc1cc(C(CC(=O)N2CCCC2)c2c(OC)cc(OC)c3c(-c4ccccc4)cc(=O)oc23)cc(OC)c1OC (stereo unspecified),96,92,i,1,-1,x,x
COc1ccc(C)cc1NC(=O)CNc1ccccc1CN(C)C1CCCCC1,98,98,i,-2,18,x,x
CCOc1cccc2sc(N(CCCN(C)C)C(=O)c3ccc(S(=O)(=O)N(C)Cc4ccccc4)cc3)nc12,233*,111,i,62*,76*,2,111*
Cc1ccccc1NC(=O)c1c(C)[nH]c(=S)c(C#N)c1-c1ccc(Cl)cc1,97,101,i,0,50*,-4,u
COC(=O)CSc1nc(C)cc(C(F)(F)F)c1C#N,104,102,i,4,7,x,x
O=C(NN1C(=O)c2ccc3c4c(ccc(c24)C1=O)CC3)c1ccc(Br)cc1,95,90,i,-3,57*,-2,63*
C/C(=N\NC(=O)Cc1csc(N2CCOCC2)n1)c1ccc(Cl)c(Cl)c1,90,81,i,-8,-2,x,x
CCCN1CCN(CCCNC(=O)c2cc3c(s2)-c2c(C)cccc2OC3)CC1,133,106,i,12,49*,-1,57*
C[C@@H]1O[C@@H](Oc2c(-c3ccc(O)c(O)c3)oc3cc(O)cc(O)c3c2=O)[C@H](O)[C@H](O)[C@H]1O,x,x,x,x,20,x,x
COc1ccc(C(C)(C)C)cc1NC(=O)C1=CC=CN2CCS(=O)(=O)N=C12,x,x,x,x,50*,2,9
Cn1c(SCC(=O)NCc2ccc3c(c2)OCO3)ncc(C(=O)Nc2ccc(F)cc2)c1=O,x,x,i,x,50*,86*,45
O=C(N[C@@H](Cc1ccccc1)C(=O)OCc1ccccc1)c1ccco1,x,x,x,x,-6,x,x
C#CCOCCOCCOCCNc1nc(N2CCN(C(=O)CCCCCCCCCCNC(=O)[C@@H](CCSC)n3cc(CCO)nn3)CC2)nc(N2CCN(C(=O)CCCCCCCCCCNC(=O)[C@H](CO)n3cc(CCCCCN)nn3)CC2)n1,x,x,x,x,118*,-3,123*
N#Cc1ccsc1NC(=O)C1CCN(C(=O)c2ccc(F)cc2)CC1,x,x,x,x,59*,3,41
SMILES,MEKK2 WT-MEK5,MEKK3 PB1 HTS,Rce1 inh,MEKK2mut PB1 HTS,UBC13 polyUb,Casp3 UBC13 ctr,UBC13 confirm
CCCC(C(=O)NC(C)(C)C)N(CC1CCCO1)C(=O)c1snc(C(N)=O)c1N (stereo unspecified),95,91,i,-4,51*,1,52*
CCCCCN(C(=O)CCC(=O)OCc1cccc(C)c1)c1c(N)n(CCCC)c(=O)[nH]c1=O,x,x,i,x,-1,x,x
C#CCOCCOCCOCCNc1nc(N2CCN(C(=O)[C@H](CCCCN)n3cc([C@@H](N)C(C)CC)nn3)CC2)nc(N2CCN(C(=O)[C@H](Cc3cc4ccccc4[nH]3)n3cc([C@@H](N)C(C)CC)nn3)CC2)n1 (stereo partly specified),x,x,x,x,111*,-2,114*
COc1ccc(-c2oc(=O)c3cc(OC)c(OC)cc3c2C#CC2(O)CCCCC2)cc1,x,x,x,x,47*,4,40
O=C(COC(=O)c1ccc2c(=O)n3c(nc2c1)CCC3)NC1CCS(=O)(=O)C1 (stereo unspecified),x,x,i,x,-2,x,x
O=C(NCC1CCN(Cc2ccccc2F)CC1)C1CCCN(c2ncnc3c2nc2n3CCCCC2)C1 (stereo unspecified),98,95,i,-6,47*,1,60*
CCOC(=O)C1=C(C)NC(=O)NC1c1ccc(OCC(=O)Nc2ccccc2)c(OC)c1 (stereo unspecified),105,102,i,0,-10,x,x
CCNC(=O)NC(=O)CSc1ccccc1F,100,99,i,-1,12,x,x
CCN(CC)CCNc1ncnc2c1sc1nc(N3CCOCC3)c3c(c12)CCCC3,130,104,i,17,69*,-2,84*
Fc1ccc2[nH]c3c(c2c1)CN(C(=S)NCc1ccccc1)CC3,110,93,i,7,9,x,x
O=C(O)[C@H]1CCCC[C@H]1C(=O)NCCc1ccccc1,103,106,i,3,67*,0,9
C#CCOCCOCCOCCNc1nc(N2CCN(C(=O)C([C@@H](C)O)n3cc([C@@H](N)CCCCN)nn3)CC2)nc(N2CCN(C(=O)[C@H](CCCN=C(N)N)n3cc(C(N)[C@@H](C)CC)nn3)CC2)n1 (stereo partly specified),x,x,x,x,101*,7,111*
O=c1c2c3c(sc2nc2n1CCCCC2)CCCCC3,97,102,i,2,8,x,x
COc1cccc(Nc2c(Nc3cccc(OC)c3)c(=O)c2=O)c1,102,102,i,6,-14,x,x
CCCN1CCN(C(=O)C2CCN(c3ncnc4c3nc3n4CCCCC3)CC2)CC1,96,99,i,-3,77*,-1,94*
COc1cc(-c2cc(=O)c3c(O)c(OC)c(OC)cc3o2)cc(OC)c1O,113,104,i,6,49*,3,-2
S=C(NCCc1ccccc1)Nc1ccc(N2CCCCC2)cc1,103,105,i,1,9,x,x
